Reference: PubChem BioAssay (NCATS)
Where “and” joins values, the source holds several entries; their conditions need not be identical. Identical values can stand only once. Inconclusive results are not listed.

Assay: qHTS Assay for Lipid Storage Modulators (AID 1519)
Details: Drosophila S3 cells, BODIPY lipid droplet/cell ratio, laser cytometry; measured here: lipid channel max response; cells loaded with oleic acid
Summary of the method: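 Cells seeded at 5,000 per well were treated with compounds over a concentration series and loaded with oleic acid (400 uM, as added). Lipid droplet fluorescence (488 nm excitation, 500-530 nm channel) was read by laser-scanning cytometry and normalized to 20 uM Triacsin C.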

Q: With NC[C@H](O)c1ccc(O)c(O)c1 as the compound, how does the max response read?
A: -21.1%

Q: With O=c1[nH]cnc2[nH]ncc12 as the compound, how does the max response read?
A: 12.9% and 60.4%

Q: For CCOC(=O)C1=C[C@@]2(CC)CCCN3CCc4c(n1c1ccccc41)[C@H]32, which max response is on record?
A: -15.3%

Q: For CNC[C@H](O)c1cccc(O)c1, which max response is on record?
A: 21.2%

Q: For CCCC(CCC)C(=O)O, which max response is on record?
A: 36.2%

Q: With O=NN(CCCl)C(=O)NCCCl as the compound, how does the max response read?
A: -6.13%

Q: With O=c1n(CCCN2CCN(c3cccc(Cl)c3)CC2)nc2ccccn12 as the compound, how does the max response read?
A: 37% and -15.6%

Q: With O=C1CCc2cc(OCCCCc3nnnn3C3CCCCC3)ccc2N1 as the compound, how does the max response read?
A: -27.2%

Q: Which max response does the source give for CC(=O)Oc1ccccc1C(=O)O here?
A: 27.8%

Q: With NCCc1ccc(O)c(O)c1 as the compound, how does the max response read?
A: 20.7% and 9.74% and -24.3%

Q: With C1COC(NC(C2CC2)C2CC2)=N1 as the compound, how does the max response read?
A: -12.8%

Q: Which max response does the source give for CCCCNc1cc(C(=O)O)cc(S(N)(=O)=O)c1Oc1ccccc1 here?
A: -1.29% and 24.4% and -13.7%

Q: For CC(C)(Sc1ccc(CCN(CCCCC2CCCCC2)C(=O)NC2CCCCC2)cc1)C(=O)O, which max response is on record?
A: 13.3%

Q: For NC(=O)c1cnccn1, which max response is on record?
A: 23.4%

Q: With N=c1nc(N2CCCCC2)cc(N)n1O as the compound, how does the max response read?
A: 1.34% and 23.5% and 29.3%

Q: For N[C@@H]1CONC1=O, which max response is on record?
A: -10.7% and -4.08% and 1.58%

Q: Which max response does the source give for Cc1[nH]c(=O)c(C#N)cc1-c1ccc2nccn2c1 here?
A: 21.7%

Q: For CCOC(=O)N1CCC(=C2c3ccc(Cl)cc3CCc3cccnc32)CC1, which max response is on record?
A: 11.7%
